Out of some 310,000 compounds screened, about 14,000 (4.5%) showed an effect of 50% or more. Effects have a minus sign here. What follows is part of a selection rich in strong results, with near analogues and random picks from the rest.
target: human ether-à-go-go-related gene (hERG) potassium channel (human, UniProt Q12809); test: primary screen, population patch clamp on CHO cells stably expressing hERG; higher = less effect of the substance
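Also: peak tail current of the secondary pulse compared with the same well before compound.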

human ether-à-go-go-related gene (hERG) potassium channel, sequence (Q12809 whole entry, looked up): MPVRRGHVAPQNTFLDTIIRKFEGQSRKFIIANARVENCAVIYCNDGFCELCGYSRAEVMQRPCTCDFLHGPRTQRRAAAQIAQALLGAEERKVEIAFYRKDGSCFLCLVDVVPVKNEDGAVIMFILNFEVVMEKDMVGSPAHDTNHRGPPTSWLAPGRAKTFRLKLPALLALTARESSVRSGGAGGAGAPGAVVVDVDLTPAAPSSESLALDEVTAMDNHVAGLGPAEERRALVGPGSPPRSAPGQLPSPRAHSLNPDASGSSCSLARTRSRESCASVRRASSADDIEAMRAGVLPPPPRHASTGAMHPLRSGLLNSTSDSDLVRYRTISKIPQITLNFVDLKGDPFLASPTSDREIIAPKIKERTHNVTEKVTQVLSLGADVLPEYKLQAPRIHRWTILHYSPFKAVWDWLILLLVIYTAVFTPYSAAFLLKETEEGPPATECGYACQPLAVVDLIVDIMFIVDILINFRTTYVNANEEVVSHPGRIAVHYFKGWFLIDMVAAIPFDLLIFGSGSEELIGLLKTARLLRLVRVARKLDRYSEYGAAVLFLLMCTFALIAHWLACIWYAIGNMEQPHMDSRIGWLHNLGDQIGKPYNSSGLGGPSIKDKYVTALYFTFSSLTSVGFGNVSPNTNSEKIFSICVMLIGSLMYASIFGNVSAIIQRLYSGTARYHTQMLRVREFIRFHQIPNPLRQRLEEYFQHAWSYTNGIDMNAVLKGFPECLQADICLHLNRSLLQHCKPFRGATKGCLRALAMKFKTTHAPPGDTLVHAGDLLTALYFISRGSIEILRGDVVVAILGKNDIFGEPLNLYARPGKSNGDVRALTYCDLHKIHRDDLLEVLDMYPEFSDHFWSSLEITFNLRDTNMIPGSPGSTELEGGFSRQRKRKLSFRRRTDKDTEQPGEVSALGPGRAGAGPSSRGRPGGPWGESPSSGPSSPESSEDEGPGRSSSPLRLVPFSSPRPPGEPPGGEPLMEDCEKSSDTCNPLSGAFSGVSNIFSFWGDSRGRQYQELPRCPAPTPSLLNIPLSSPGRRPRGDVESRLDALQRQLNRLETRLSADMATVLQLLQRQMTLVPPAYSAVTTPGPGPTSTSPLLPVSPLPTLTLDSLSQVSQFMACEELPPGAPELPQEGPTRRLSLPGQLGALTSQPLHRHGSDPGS

SMILES | hERG current change (%, negative = inhibition) at 10uM
COc1ccc(OCC(=O)NCc2ccc(Cl)cc2)cc1 | 1.55%
O=C(NCC1CCCO1)c1ccc(NC(=O)c2cccc(Br)c2)cc1 (stereo not drawn) | 16.4%
CCCC(=O)Nc1cc(C(=O)N2CCC3(CC2)OCCO3)ccc1S(=O)(=O)c1ccc(C)cc1 | -14%
O=C(NN=C1CCCC1)c1cccc(O)c1 | 8.96%
O=[N+]([O-])c1cc2c(cc1Br)CCN2 | 11.2%
COc1cc(C(=O)N/N=C/c2ccc(OC(=O)c3ccccc3Cl)cc2)ccc1O | -10.5%
S=c1[nH]c2ccccc2n2c(=S)[nH]nc12 | 5.26%
FC(F)(F)c1cccc(Cn2c3[n+](c4ccc(C(F)(F)F)cc42)CCCCC3)c1.[Cl-] | -17.6%
COc1ccccc1NS(=O)(=O)c1cccc(C(=O)NCC2(N(C)C)CCCCC2)c1 | -22.2%
CCC(Oc1ccccc1)C(=O)N(Cc1ccccc1)c1ccccn1 (stereo not drawn) | -6.96%
COc1ccc(NC(=O)CCNS(=O)(=O)c2ccc3c(c2)c(=O)n(C)c(=O)n3C)cc1 | -2.03%
Cc1cc(C)c(C#N)c(Nc2ccc3c(c2)OCCO3)n1 | 5.17%
CCOC(=O)C1(Cc2ccccc2)CCN(Cc2cnc(N3CCOCC3)s2)CC1 | -42.4%
COc1cc(C=Nc2c(C)cc(C)cc2C)ccc1OC(C)=O | 10.6%
O=C(CN1CCN(Cc2ccc(Cl)cc2)C1=O)NCCN1CCCC1 | 1.66%
Cc1nnc(SCC(=O)Nc2ccc3c(c2)OCO3)n(N)c1=O | 11.3%
CCc1ccccc1NC(=S)N(CCCN1CCN(C)CC1)Cc1cccs1 | -46%
O=C(CNC(=O)c1cccc(Br)c1)N/N=C/c1ccc[nH]1 | 22.5%
CCC(NC(=O)COc1ccc([N+](=O)[O-])cc1)c1ccccc1 (stereo not drawn) | -50.7%
CCCCCCCN1CCC(=O)N(CCO)CC1 | -54.3%
CCN(CC)C(=O)C1CCCN(c2ccc([N+](=O)[O-])cc2[N+](=O)[O-])C1 (stereo not drawn) | -38.3%
COC(=O)c1ccc(CNC(=O)COC(=O)c2cc(Cl)nc(Cl)c2)cc1 | 8.69%
CCC(c1nnnn1CCOC)N1CCN(C(=O)c2ccco2)CC1.Cl (stereo not drawn) | 9.17%
O=C(CNC(=O)c1ccc2c(c1)OCO2)N/N=C/c1cc(Br)ccc1O | 20.1%

SMILES | hERG current change (%, negative = inhibition) at 10uM
CC(=O)Nc1ccc(NC(=O)CN2CCN(c3ccccn3)CC2)cc1 | 13.3%
Cc1ccc(C)c(NC(=S)N(CCc2ccncc2)C(C)C)c1 | -42.1%
CCCCn1c(-c2cccc(Br)c2)nc2cc3[nH]c(=O)c(C(C)C)nc3cc21 | 4.08%
CCOc1ccc(NC(=O)CN2CCN(C3c4ccccc4-c4ccccc43)CC2)cc1 | -40.3%
C=C1C(=O)O[C@H]2C1CC[C@@](C)(O)C13C=CC(C)(C21)C1(C3)C(=O)O[C@@H]2C3C(C)=CCC3[C@](C)(O)C[C@H](OC(C)=O)C21 (stereo partly drawn) | 2.81%
Cc1ccc(NC2c3ccccc3C(=O)N2c2cccnc2)cc1 (stereo not drawn) | -21.5%
Cc1cc(C)c(OCCCCN2CCC(C)CC2)c(Br)c1 | -72.7%
Cc1ccc(S(=O)(=O)N2CCN(S(=O)(=O)c3ccc4c(c3)OCCO4)CC2)cc1 | 8.43%
O=S(=O)(c1ccc(Cl)cc1)N1CCC(n2cnc3cc(C(F)(F)F)ccc32)CC1 | -78.4%
CC(=O)OC1N=C(c2ccccc2Cl)c2cc(Br)ccc2NC1=O (stereo not drawn) | -40.3%
CC(=O)c1cc(C#N)c(Oc2ccc(F)cc2)nc1C | 13.7%
N=c1oc2ccc(Br)cc2cc1C(=O)NCc1ccc(F)cc1 | 5.37%
CC(=O)Nc1ccc(N2C(=O)C3C4CC(=O)C(c5ccccc54)C3C2=O)cc1 (stereo not drawn) | 7.32%
CC1CCC(C(C)C)C(OC(=O)Cn2nnc3c(cnn3-c3ccccc3)c2=O)C1 (stereo not drawn) | 3.74%
COc1ccc(C(=O)n2nc(-c3ccco3)nc2SC)cc1OC | 3.41%
COCCN1C(=O)N(c2ccccc2)C(=O)C1CC(=O)Nc1cc(OC)cc(OC)c1 (stereo not drawn) | 14%
O=C(O)c1ccccc1N1C(=O)C2C3c4ccccc4C(Br)(c4ccccc43)C2C1=O (stereo not drawn) | 18.4%
O=C(Nc1ccnn1C1CCN(Cc2ccccc2)CC1)C1CCCC1 | -36.7%
O=C(NCc1ccc(F)cc1)c1cc(S(=O)(=O)N2CCOCC2)ccc1F | -20.6%
O=C(CCn1c(=O)oc2ccc(Cl)cc21)N1CCN(c2ccccc2)CC1 | -33.8%
Cc1ccccc1NC(=O)CN1CCC(C(=O)c2ccc3c(c2)OCCO3)CC1 | -44.5%
O=C(c1ccc(Cl)cc1)c1ccc(OCC(O)CN2CCCCC2)cc1 (stereo not drawn) | -75.1%
CC1(C(=O)O)COC(c2ccc(Cl)cc2)OC1 (stereo not drawn) | -25.3%
COc1cc(OC)cc(C(=O)Nc2ccc(S(=O)(=O)Nc3ncccn3)cc2)c1 | 12.8%

SMILES | hERG current change (%, negative = inhibition) at 10uM
Oc1ccccc1C1=Nc2ncnn2C(c2ccc(F)cc2)C1 (stereo not drawn) | -80.8%
O=C(CN1CCOCC1)NN=C(c1ccccc1)c1ccccc1 | 20.8%
COc1ccc(CN2CCC(CO)(CCOc3ccccc3)CC2)c(OC)c1C | -83.5%
COc1ccc(NC(=O)C(=O)NNC(=O)COc2ccc(Cl)cc2)c(OC)c1 | 10.5%
O=C(NS(=O)(=O)Oc1ccc(Cl)cc1)OC[C@@H]1CCCN2CCCC[C@H]12 | 28.2%
O=C(O)c1cccc(Cn2c(Cl)c(/C=N/NC(=O)c3ccco3)sc2=O)c1 | 38.3%
CC(C(=O)N1CCN(c2ccc([N+](=O)[O-])cc2)CC1)N1C(=O)C2CC=CCC2C1=O (stereo not drawn) | -72.2%
CCOC(=O)C1CCCN(C(=O)c2cc3ccc(OC)cc3[nH]2)C1 (stereo not drawn) | 6.4%
Cn1c(CC(=O)Nc2ccccc2)nnc1SCC(=O)NC1=NCCS1 | 12.7%
Cc1oc2c(C)c3oc(=O)c(CCC(=O)NCCCN4CCOCC4)c(C)c3cc2c1C | -6.99%
CC1=CN2C(=N)/C(=C/c3ccc(Sc4ccc(C)cc4)o3)C(=O)N=C2S1 | 10.1%
Cc1ccc[n+](CC(=O)Nc2ccc([N+](=O)[O-])cc2)c1.[Cl-] | 10.9%
COC(=O)c1ccc([C@H]2C=C(C(=O)O)O[C@@H](OCc3ccc(CO)cc3)C2)cc1 | 13.6%
CC(/C=N/Nc1ncc(C)c(=O)[nH]1)=C\c1ccccc1 | -53%
Br.COc1ccc(C2=CSC3=NCCN23)cc1 | -6.09%
CCOC(=O)C(C(=O)OCC)C(=O)c1cc(OC)c(OC)c(OC)c1 | -16.4%
CCN(CC)CCn1c2c(c(SCC(=O)Nc3ccc(C)c(F)c3)nc1=O)CCC2 | -63.8%
CCn1c(=N)n(CC(O)COc2ccc(C)cc2)c2ccccc21.Cl (stereo not drawn) | -70%
O=C1CC(N2CCN(C/C=C/c3ccccc3)CC2)C(=O)N1Cc1cccs1 (stereo not drawn) | -74.8%
Cc1ccc(S(=O)(=O)N2c3ccccc3NC(=O)CC2C)cc1 (stereo not drawn) | 10.5%
Cc1ccc(N(C(=O)c2ccc3c(c2)OCO3)C2C=CS(=O)(=O)C2)cc1 (stereo not drawn) | -29.7%
CCC1CCc2sc(C(=O)NCC(c3ccc(OC)cc3)N3CCCC3)cc2C1 (stereo not drawn) | -71%
COc1cccc(CNC(=O)CCNS(=O)(=O)c2cccs2)c1 | -5.11%
Cc1ccc(Cn2c(=N)c(C(=O)NC3CCCCC3)cc3c(=O)n4ccccc4nc32)cc1 | -65.7%

SMILES | hERG current change (%, negative = inhibition) at 10uM
Cc1ccc(C2CC(c3cccc(NS(C)(=O)=O)c3)=NN2S(C)(=O)=O)cc1 (stereo not drawn) | -69.3%
O=C(CN(Cc1ccccc1)S(=O)(=O)c1ccc(F)cc1)NCc1ccncc1 | -52.3%
O=C(C[n+]1cc(-c2ccc(Cl)cc2)n2c1CCC2)N1c2ccccc2Sc2ccccc21.[Cl-] | -22.1%
Nc1ccccc1NC1=CC(=O)CC(c2ccco2)C1 (stereo not drawn) | 10.4%
CCOC(=O)c1cc(C)n(S(=O)(=O)c2ccc(C)cc2)c1C | -2.18%
CCCCn1c(O)c(N=NC(=O)c2ccncc2)c2cc(Br)ccc21 | -68.1%
Cc1ccc(S(=O)(=O)N(C)C)cc1NC(=O)CN1C(=O)NC(Cc2ccccc2)C1=O (stereo not drawn) | 8.61%
COc1ccc(/C=N/NC(=O)CC(=O)NC2CCCCC2)cc1 | 5.89%
CC(=O)N1CCN(CC(=O)Nc2ccccc2Sc2ccccc2)CC1 | -59.5%
O=C(Nc1ccccc1N1CCCC1)c1ccc([N+](=O)[O-])o1 | 5.51%
Cc1cccc(NC(=S)N(CCc2ccncc2)C(C)C)c1C | -8.61%
O=C(CN1c2ccccc2Sc2ccccc21)NNC(=O)Nc1cccc(Cl)c1 | 2.84%
Cc1cccc(CSc2nc3c(c(-c4cccs4)c2C#N)CN(C)CC3)c1 | -13.1%
CCn1c(SCC(=O)Nc2ccc(C(=O)OC)cc2)nnc1-c1cccs1 | -10.7%
COc1ccc(C(=O)OCC(=O)NC(C)CCc2ccccc2)cc1OC (stereo not drawn) | 0.524%
CN(Cc1cccc2cnccc12)C(=O)CCc1nnc(CCc2ccccc2)o1 | -44.7%
Cc1nc(C(=O)NNC(=O)c2ccc(Cl)cc2)c(C(F)(F)F)o1 | 7.36%
CC1CCC(C(C)C)C(OC(=O)COC(=O)c2ccc(=O)[nH]c2)C1 (stereo not drawn) | -8.28%
Fc1ccc(-c2csc(/C=C/c3ccc4c(c3)OCO4)n2)cc1 | 13.2%
CCOC(=O)C1(CCc2ccccc2)CCN(C(=O)CCc2cnn(C)c2)CC1 | -51.2%
O=C(O)C(=O)O.O=[N+]([O-])c1ccccc1CN1CCN(Cc2c[nH]c3ccccc23)CC1 | -24.2%
Cc1ccccc1N1C(=O)NC(=O)/C(=C\c2cc(C)n(C)c2C)C1=O | -3.79%
C=CCNC(=S)N1CCN(c2ncc3c(=O)c(C(=O)O)cn(CC)c3n2)CC1 | 2.8%
Cc1ccc(OCCNCC(O)COc2ccccc2)cc1.O=C(O)C(=O)O (stereo not drawn) | -44.2%

From paper PMC4336329 (PLoS ONE, 2015)
